Shown is part of a subset that was picked to be rich in hits.
ST2 inh = IL1RL1 inhibition; inhibition, % for hits at 17 µM; AID 1259354; hit rate 2.3% among 78,000; AlphaLISA ST2-Fc/biotin-IL-33 interaction, 1 h; in the data active means inhibition above about 30%
Target sequence (Q01638 whole entry, looked up): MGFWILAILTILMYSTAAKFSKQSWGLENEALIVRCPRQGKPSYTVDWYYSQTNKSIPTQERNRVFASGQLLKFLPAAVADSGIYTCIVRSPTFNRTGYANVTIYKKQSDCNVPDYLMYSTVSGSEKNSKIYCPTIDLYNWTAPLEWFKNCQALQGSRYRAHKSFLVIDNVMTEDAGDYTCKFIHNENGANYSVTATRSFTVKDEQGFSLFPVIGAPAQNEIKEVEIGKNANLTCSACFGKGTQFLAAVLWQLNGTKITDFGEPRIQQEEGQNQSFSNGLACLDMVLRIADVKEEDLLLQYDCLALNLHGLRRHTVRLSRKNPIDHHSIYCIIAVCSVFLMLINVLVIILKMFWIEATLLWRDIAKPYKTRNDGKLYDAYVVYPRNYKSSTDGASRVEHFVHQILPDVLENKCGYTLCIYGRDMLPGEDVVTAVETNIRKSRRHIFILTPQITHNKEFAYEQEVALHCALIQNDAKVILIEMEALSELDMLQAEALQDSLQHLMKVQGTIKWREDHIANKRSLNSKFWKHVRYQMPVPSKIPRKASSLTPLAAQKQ
Active calls of the source: *; i = inactive; ! = repeats disagree.

SMILES	ST2 inh
COc1ccc(NC(=O)c2cc3cc4ccc(C)cc4nc3s2)cc1OC	i
COc1ccc(/C=C2\N=C(c3ccc(-c4ccccc4)cc3)OC2=O)cc1	i
Cc1ccc(Cl)cc1N1CCN(C(=O)C(NS(=O)(=O)c2cccs2)C(C)C)CC1 (configuration not stated)	i
CC(C)CN(CC(C)C)C(=O)CN1C(=O)c2ccccc2C1=O	i
Cc1ccc(CSC2=NCCN2C(=O)c2ccc(F)c(F)c2)cc1	i
Oc1ccc(O)c([S+]2CCCC2)c1	i
O=C1N(Cc2cccnc2)C(=O)C2(CCN(Cc3ccccc3Cl)CC2)N1CCc1ccccc1	i
CCOc1ccc(C(=O)Nc2ccc(C)c(OCc3cc(=O)n4cccc(C)c4n3)c2)cc1	i
N#Cc1nc(COc2ccc(Br)cc2)oc1N1CCCC1	72.0%*
COc1cccc(/C=C2/SC(=Nc3ccccc3Cl)NC2=O)c1OC	31.0%*
Cc1nn(S(=O)(=O)c2ccc(Br)cc2)c(C)c1Sc1ccccc1	i
O=c1[nH]nc(C(O)c2ccccc2)n1Cc1cccs1 (configuration not stated)	i
N#Cc1ccccc1N=Cc1ccc(Br)c([N+](=O)[O-])c1	30.0%*
O/N=C\c1c(O)c(Br)cc2oc3c(c12)CCCC3	38.0%*
C=CCCCC(=O)Nc1ccccc1Br	i
Clc1ccc(-c2nnc3ccc(Cl)nn23)cc1	i
COc1cc(OC)cc(C(=O)Oc2cccc3ccc(C)nc23)c1	i
COc1ccc(Nc2cc(C)nc(Nc3ccc(NC(=O)CC4CCCC4)cc3)n2)cc1	30.0%*
COc1cccc(C=Nc2ccc(N=Cc3cccc(OC)c3OC)cc2)c1OC	i
COc1cc(CN2CCN(c3ncccn3)CC2)c([N+](=O)[O-])cc1OC	i
CCC1CCCCN1C(=O)C1c2cc(OC)c(OC)cc2C(=O)N(C)C1c1cccs1 (configuration not stated)	i
COCCn1c(CNC(=O)Cc2cccc(OC)c2)nc2cccnc21	i
COC(=O)[C@]1(O)C[C@@H](O)[C@@H](O)[C@H](OC(=O)/C=C/c2ccc(O)c(O)c2)C1	i
N#Cc1c(-n2cccc2/C=N\O)sc2c1CCCC2	i
Nc1ncnc2c1ncn2CCOc1ccccc1	i
SMILES	ST2 inh
O=c1c2c[nH]c3ccccc3nc-2c2ccccc12	42.0%*
CC(=O)c1ccc(N2CCOCC2)c(F)c1	i
[N-]=C=C1C(=O)N(CCc2ccccc2)C(=O)C([n+]2ccccc2)C1c1ccc([N+](=O)[O-])cc1 (configuration not stated)	42.0%*
CCC(=O)N1CCc2cc(Br)cc(S(=O)(=O)N3CCc4ccccc43)c21	i
O=C(NCc1ccccc1Cl)C1C2C=CC3(CN(Cc4ccccc4Cl)C(=O)C13)O2 (configuration not stated)	i
COCCNc1ccc(C(=O)N2CCCC(c3ccccc3)CC2)cn1 (configuration not stated)	i
COc1ccc(C(=O)O/N=C2\c3ccccc3-c3nc4ccccc4nc32)cc1	i
Cc1cc(C)nc(N=C(NC(=O)COc2ccc(Cl)cc2)Nc2ccccc2)n1	i
Cc1ccc(N2NC(=O)/C(=C/c3ccc(-c4cccc([N+](=O)[O-])c4)o3)C2=O)cc1C	61.0%*
Cc1ccccc1C1=N/C(=C\c2ccccc2)C(=O)O1	33.0%*
O=C(NCc1ccccc1)C(Cc1ccccc1)N1C(=O)c2ccccc2C1=O (configuration not stated)	i
COc1cc(NS(=O)(=O)c2ccc(Cl)cc2)c(OC)cc1NC(=O)c1ccccc1	i
CC1CCC(NC(=O)C2CC(=O)N(c3ccc(F)c(Cl)c3)C2)CC1 (configuration not stated)	i
COc1ccc(C2C(C(N)=O)=C(C)Nc3nc(SCc4ccccc4)nn32)cc1OC (configuration not stated)	i
COc1ccccc1C(=O)Nc1ccc([N+](=O)[O-])cc1Cl	i
CN1CCN2CCN(S(=O)(=O)c3cn(C)cn3)CC2C1=O (configuration not stated)	i
c1ccc(COc2ccc(CN3CCN(c4ncccn4)CC3)cc2)cc1	i
COc1cc(C(=O)Nc2c3c(nn2-c2cccc(Cl)c2)CS(=O)C3)cc(OC)c1OC (configuration not stated)	i
c1ccc(CNc2nc(NC3CCCCC3)nc(N3CCOCC3)n2)cc1	i
CC1=C(C(=O)N2CCCCC2)C(c2ccc(C)cc2)n2c(nc3ccccc32)N1 (configuration not stated)	i
Cc1cccc2[nH]c(-c3ccc(NC(=O)c4ccc(N)cc4)cc3)nc12	i
COc1ccc(OCc2nc(C#N)c(NCCN3CCOCC3)o2)cc1	i
COc1ccc2nc(SC(=O)c3ccccc3)nc(C)c2c1	43.0%*
COC(=O)[C@@H]1Cc2ncn(Cc3ccc(OC)cc3)c2CN1S(=O)(=O)c1ccc(C#N)cc1	i
CN1CCN(c2nc(-c3cccs3)cc(C(F)(F)F)n2)CC1	i
SMILES	ST2 inh
O=C1[C@@H]2[C@H](C(=O)N1c1cccc(Cl)c1)[C@H]1C=C[C@@H]2C1=C1CCCC1	i
CCOC(=O)Oc1c(Cl)cc2oc(=O)sc2c1Br	32.0%*
COc1cccc(C2=Nn3c(nnc3-c3ccccc3)SC2)c1	i
CC(=O)Nc1ccc(-c2cn(CC(N)=O)cn2)cc1	i
CCOc1ccc(NC(=O)c2ccccc2F)cc1	i
CC(=O)Nc1cccc(N(C)C)c1	i
Cn1c(C2C3=C(CCCC3=O)Nc3nc(Cc4ccccc4)nn32)nc2cc([N+](=O)[O-])ccc21 (configuration not stated)	i
COCC(=O)Nc1ncc(S(=O)(=O)c2ccc([N+](=O)[O-])cc2)s1	38.0%*

Assay outcomes from PubChem.
